Inconclusive results are not listed. A number with no mark means an inactive call. The call rests on the fitted dose curve; in most records, active means well fitted inhibition curve with a large enough effect; inconclusive means small, poorly fitted or top-dose-only effect; inactive means flat fitted curve, though single readings scatter.
On the % scale 0 is the no-effect control and ±100 the full control effect.

One test can be described thus: Drug repurposing screens with cells derived from glioblastoma tumor samples (AID 1345199). Further: nearly all actives have a fitted effect of over 40% in size. Conditions: GBM patient neurospheres viability, ATP luminescence, 48 h; at 20 µM (top of the series); tumour line C. In short, it runs like this: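 Four patient lines of CD133+ GBM neurospheres were screened at several concentrations; hits were retested in those lines plus three slower-growing GBM lines, using 48-hour treatment and ATP-based viability.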
Regarding `NC(N)=NS(=O)(=O)c1ccc(N)cc1`, the activity, negative = cell killing was 3.63%.
As to `CC1(C)[C@@H](OC(=O)CCC(=O)O)CC[C@]2(C)[C@H]3C(=O)C=C4[C@@H]5C[C@@](C)(C(=O)O)CC[C@]5(C)CC[C@@]4(C)[C@]3(C)CC[C@@H]12`, the activity, negative = cell killing was -5.99%.
The same measure, in the same setting: then `CO[C@@]1(NC(=O)C(C(=O)O)c2ccc(O)cc2)C(=O)N2C(C(=O)O)=C(CSc3nnnn3C)CO[C@@H]21` (stereo partly drawn), with -17.7%; and `CCS(=O)(=O)CCn1c([N+](=O)[O-])cnc1C`, with -12.4%; and `C[N+]1(C)CCCC(OC(=O)C(O)(c2ccccc2)c2ccccc2)C1` (stereo not drawn), with -3.92%.
On the same count and under the same terms, to `CCN(CC)CCc1nc(-c2ccccc2)no1` belongs -35.3%; to `CC(C)(C)C(=O)OCOC(=O)[C@@H]1N2C(=O)[C@@H](NC(=O)[C@H](N)c3ccccc3)[C@H]2SC1(C)C`, 0.2%; to `CCc1cccc(CC)c1NC(=O)CN(CC(=O)O)CC(=O)O`, -11.2%.
The same measure, in the same setting: to `CN[C@@H]1[C@H](O)[C@H](NC)[C@H]2O[C@@]3(O)C(=O)C[C@@H](C)O[C@H]3O[C@@H]2[C@H]1O` belongs -1.47%.

The test is the same for the next values; noted with them: GBM patient neurospheres viability, ATP luminescence, 48 h; at 21.2 µM (top of the series); tumour line B.
Take `NC(N)=NS(=O)(=O)c1ccc(N)cc1`: the activity, negative = cell killing is -6.02%.
On to `CC1(C)[C@@H](OC(=O)CCC(=O)O)CC[C@]2(C)[C@H]3C(=O)C=C4[C@@H]5C[C@@](C)(C(=O)O)CC[C@]5(C)CC[C@@]4(C)[C@]3(C)CC[C@@H]12`, for which the activity, negative = cell killing was -8.6%.
Consider `CO[C@@]1(NC(=O)C(C(=O)O)c2ccc(O)cc2)C(=O)N2C(C(=O)O)=C(CSc3nnnn3C)CO[C@@H]21` (stereo partly drawn), for which the activity, negative = cell killing is -0.689%.
On the same count and under the same terms, then `CCS(=O)(=O)CCn1c([N+](=O)[O-])cnc1C`, with -11.3%.
For the molecule `C[N+]1(C)CCCC(OC(=O)C(O)(c2ccccc2)c2ccccc2)C1` (stereo not drawn), the activity, negative = cell killing is -7.65%.
On the same count and under the same terms, to `CCN(CC)CCc1nc(-c2ccccc2)no1` belongs 0.0715%; to `CC(C)(C)C(=O)OCOC(=O)[C@@H]1N2C(=O)[C@@H](NC(=O)[C@H](N)c3ccccc3)[C@H]2SC1(C)C`, -3.35%; to `CCc1cccc(CC)c1NC(=O)CN(CC(=O)O)CC(=O)O`, -2.25%.
Regarding `CN[C@@H]1[C@H](O)[C@H](NC)[C@H]2O[C@@]3(O)C(=O)C[C@@H](C)O[C@H]3O[C@@H]2[C@H]1O`, the activity, negative = cell killing is -21.3%.
